Measured values from PubChem BioAssay.
Results filed as inconclusive are left out. Activity calls are given as the source filed them.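 How the source made its calls, unless noted: active means percent response above a set limit, the screen-wide mean plus 3 SD (cut at about 130% in these data); inactive means the rest.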

What was measured:
[1] = rapamycin-like changes in RPL19A-GFP expression – cell-based, S. cerevisiae, multiplex flow cytometry, primary screen (AID 1862; in the data active means percent of DMSO control GFP below about 86%;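 further: lower values mimic rapamycin by blocking the RPL19A rise seen in DMSO cells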); settings: S. cerevisiae RPL19A-GFP strain, flow cytometry fluorescence, 3 h; at 10 µM; stronger effect = lower value
[2] = TOR pathway GLN3 branch reporter MEP2-GFP changes – S. cerevisiae, multiplex flow cytometry, primary screen (AID 1867;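 active means GFP response, as percent of the DMSO control, above the screen-wide mean plus 3 SD, about 139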;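 further: median GFP channel fluorescence of barcode-gated MEP2-GFP cells measured by flow cytometry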); settings: S. cerevisiae MEP2-GFP strain, 3 h, at 10 µM, stronger effect = higher value, 100% means same as DMSO wells
[3] = TOR pathway RTG branch CIT2 reporter changes – S. cerevisiae, GFP fusion, multiplex flow cytometry, primary screen (AID 1870);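 further: barcoded CIT2-GFP strain pooled with four other GFP strains with rapamycin as positive control; median GFP fluorescence per well over plate mean of DMSO wells so 100% = DMSO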; settings: S. cerevisiae CIT2-GFP expression, 3 h, at 10 µM, stronger effect = higher value
[4] = TOR pathway LAP4-GFP level changes – S. cerevisiae, multiplex flow cytometry, primary screen (AID 1873;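 active means GFP signal, as percent of the solvent control, above the screen mean plus 3 SD, about 149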); settings: S. cerevisiae LAP4-GFP expression, 3 h, at 10 µM, stronger effect = higher value
[5] = yeast AGP1-GFP level changes, GLN3 branch – cell-based, multiplex flow cytometry, S. cerevisiae, primary screen (AID 1887;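 active means GFP signal above the screen-wide mean plus 3 SD, that is over about 124.5% of the solvent control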;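 further: AGP1-GFP fusion strain of S. cerevisiae within a five-strain barcoded multiplex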); settings: 3 h, at 10 µM, stronger effect = higher value
[6] = hit retest on RPL19A-GFP reporter strain – cell-based, S. cerevisiae, flow cytometry, cherry picks, mother/daughter gates, confirmation (AID 2270;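 active means GFP response below 50% of the DMSO control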); settings: 3 h, at 10 µM, stronger effect = lower value, 100 = same GFP as DMSO wells
[7] = yeast TOR pathway reporter LAP4-GFP change – cell-based, cherry picks, flow cytometry, mother/daughter gates, confirmation (AID 2271;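 active means GFP response above 150% of the DMSO control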;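 further: ratio of sample to DMSO plate mean so 100% equals DMSO level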); settings: S. cerevisiae LAP4-GFP strain, 3 h, at 10 µM, stronger effect = higher value, 100 means same as DMSO control
[8] = TOR pathway reporter MEP2-GFP, retest of hits – S. cerevisiae, flow cytometry GFP, cherry picks, confirmation (AID 2272;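 active means GFP response above 150% of the DMSO control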;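 further: ratio of well signal to plate DMSO mean so 100% equals DMSO level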); settings: S. cerevisiae MEP2-GFP strain, 3 h, at 10 µM, stronger effect = higher value
[9] = TOR pathway CIT2 reporter hit retest – S. cerevisiae, GFP fusion, cherry picks, mother/daughter gates, confirmation (AID 2274;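 active means GFP response above 150% of the DMSO level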); settings: S. cerevisiae CIT2-GFP strain, flow cytometry, 3 h, at 10 µM, stronger effect = higher value
[10] = reduced mouse 2C T cell binding to pMHC/ICAM-1 vesicles – MLPCN validation set, flow cytometry, LFA-1/ICAM-1 modulator project, pilot screen (AID 2523;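 active means response below a set limit, under 55% cells CD8-positive and vesicle-bound, and CD8 cells' 90th-percentile brightness under 279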;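 on vesicle binding response: mean PE anti-B7-1 fluorescence of CD8+ cells relative to row control; 100% = QL9-loaded vesicles with DMSO vehicle in the same plate row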); settings: 2C mouse CD8+ T cells, at 7 µM, stronger effect = lower value; double positive events: measured here: CD8+/vesicle+ event percentage
[11] = biological target: Integrin beta-1 (Homo sapiens) + Integrin alpha-4 (Homo sapiens) (UniProt P13612+P05556); test: alpha4beta1 integrin LIBS antibody binding reduction – U937 cells, HUTS-21 mAb, flow cytometry, validation set, VLA-4 allosteric modulator project, pilot screen (AID 2674;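 active means inhibition above 50%, about 3 SD of the validation set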;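 further: antibody binding induced by the VLA-4 ligand LDV present at three times its Kd; 0% = LDV ligand with antibody and no compound and 100% = antibody without LDV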); settings: HUTS-21 LIBS mAb binding, at 6.7 µM, stronger effect = higher value, binding induced by LDV ligand
Chain of Integrin beta-1 (Homo sapiens) + Integrin alpha-4 (Homo sapiens) (P05556 whole entry, looked up): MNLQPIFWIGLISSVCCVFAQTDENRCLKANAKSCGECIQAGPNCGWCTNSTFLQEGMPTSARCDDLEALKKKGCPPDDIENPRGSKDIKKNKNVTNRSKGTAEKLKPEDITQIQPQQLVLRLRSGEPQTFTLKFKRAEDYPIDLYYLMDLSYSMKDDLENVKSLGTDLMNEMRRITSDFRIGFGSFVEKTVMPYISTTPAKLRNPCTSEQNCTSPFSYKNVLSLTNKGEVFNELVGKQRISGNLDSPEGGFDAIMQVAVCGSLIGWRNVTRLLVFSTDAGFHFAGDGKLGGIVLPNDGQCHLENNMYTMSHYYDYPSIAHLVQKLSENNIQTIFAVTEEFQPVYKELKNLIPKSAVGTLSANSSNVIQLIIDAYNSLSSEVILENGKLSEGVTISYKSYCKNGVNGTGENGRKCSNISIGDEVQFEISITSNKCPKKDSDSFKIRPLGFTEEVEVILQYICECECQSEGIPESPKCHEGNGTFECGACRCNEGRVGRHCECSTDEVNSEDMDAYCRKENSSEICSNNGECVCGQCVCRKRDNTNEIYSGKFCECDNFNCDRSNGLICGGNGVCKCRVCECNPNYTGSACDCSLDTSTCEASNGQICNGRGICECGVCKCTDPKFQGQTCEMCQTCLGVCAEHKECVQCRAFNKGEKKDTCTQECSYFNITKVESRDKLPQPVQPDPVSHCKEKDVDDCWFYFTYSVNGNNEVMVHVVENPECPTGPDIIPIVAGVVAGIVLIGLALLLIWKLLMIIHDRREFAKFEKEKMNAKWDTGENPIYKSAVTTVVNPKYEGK
Chain of Integrin beta-1 (Homo sapiens) + Integrin alpha-4 (Homo sapiens) (P13612 whole entry, looked up): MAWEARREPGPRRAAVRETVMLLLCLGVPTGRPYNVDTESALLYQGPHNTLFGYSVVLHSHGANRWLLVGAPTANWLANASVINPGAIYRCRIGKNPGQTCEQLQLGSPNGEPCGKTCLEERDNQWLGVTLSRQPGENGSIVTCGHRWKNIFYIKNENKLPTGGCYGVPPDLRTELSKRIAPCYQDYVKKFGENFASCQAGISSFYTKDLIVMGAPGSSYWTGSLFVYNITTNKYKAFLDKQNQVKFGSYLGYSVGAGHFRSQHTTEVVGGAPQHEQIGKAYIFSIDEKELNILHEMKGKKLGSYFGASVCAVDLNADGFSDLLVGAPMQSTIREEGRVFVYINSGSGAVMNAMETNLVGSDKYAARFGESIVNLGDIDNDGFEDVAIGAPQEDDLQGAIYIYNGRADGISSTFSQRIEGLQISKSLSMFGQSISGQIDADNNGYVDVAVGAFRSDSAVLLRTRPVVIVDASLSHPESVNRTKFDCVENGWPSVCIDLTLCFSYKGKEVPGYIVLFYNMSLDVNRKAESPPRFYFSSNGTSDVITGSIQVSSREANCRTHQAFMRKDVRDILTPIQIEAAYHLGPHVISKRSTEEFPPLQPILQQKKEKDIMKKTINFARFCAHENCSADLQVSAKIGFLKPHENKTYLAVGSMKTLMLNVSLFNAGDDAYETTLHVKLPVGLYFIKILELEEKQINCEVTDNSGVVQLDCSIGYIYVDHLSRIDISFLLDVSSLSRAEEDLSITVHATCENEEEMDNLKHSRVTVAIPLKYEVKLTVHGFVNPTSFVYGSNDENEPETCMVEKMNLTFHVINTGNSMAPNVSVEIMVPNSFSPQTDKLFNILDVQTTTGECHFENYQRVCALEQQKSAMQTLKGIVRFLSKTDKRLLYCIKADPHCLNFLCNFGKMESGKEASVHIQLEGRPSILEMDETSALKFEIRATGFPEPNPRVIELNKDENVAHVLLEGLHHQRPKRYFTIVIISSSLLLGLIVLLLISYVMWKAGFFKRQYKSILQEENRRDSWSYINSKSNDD

[12] = calorie-restriction mimetic ROS inhibitors, yeast – validation compound set, pilot screen (AID 2706;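 active means superoxide response below 65% of plate, a cut near 3 SD across the whole screen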;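 further: yeast exposed to compound for one week at 30 degrees C before staining; 100% = mean of all compound wells on the same plate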); settings: S. cerevisiae aging, superoxide DHE fluorescence; at 10 µM; stronger effect = lower value
[13] = biological target: Beta-adrenergic receptor kinase 1 (Homo sapiens) (UniProt P25098); test: GRK2 binders displacing RNA aptamer, biochemical, validation, human GRK2, bead flow cytometry (AID 488806;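 active means aptamer binding inhibition above 30%, about 3 SD of noise from non-fluorescent compounds; inactive means inhibition at or below 30%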); settings: bead-bound GRK2, FAM-aptamer displacement, at 10 µM, stronger effect = higher value
Chain of Beta-adrenergic receptor kinase 1 (Homo sapiens) (P25098 whole entry, looked up): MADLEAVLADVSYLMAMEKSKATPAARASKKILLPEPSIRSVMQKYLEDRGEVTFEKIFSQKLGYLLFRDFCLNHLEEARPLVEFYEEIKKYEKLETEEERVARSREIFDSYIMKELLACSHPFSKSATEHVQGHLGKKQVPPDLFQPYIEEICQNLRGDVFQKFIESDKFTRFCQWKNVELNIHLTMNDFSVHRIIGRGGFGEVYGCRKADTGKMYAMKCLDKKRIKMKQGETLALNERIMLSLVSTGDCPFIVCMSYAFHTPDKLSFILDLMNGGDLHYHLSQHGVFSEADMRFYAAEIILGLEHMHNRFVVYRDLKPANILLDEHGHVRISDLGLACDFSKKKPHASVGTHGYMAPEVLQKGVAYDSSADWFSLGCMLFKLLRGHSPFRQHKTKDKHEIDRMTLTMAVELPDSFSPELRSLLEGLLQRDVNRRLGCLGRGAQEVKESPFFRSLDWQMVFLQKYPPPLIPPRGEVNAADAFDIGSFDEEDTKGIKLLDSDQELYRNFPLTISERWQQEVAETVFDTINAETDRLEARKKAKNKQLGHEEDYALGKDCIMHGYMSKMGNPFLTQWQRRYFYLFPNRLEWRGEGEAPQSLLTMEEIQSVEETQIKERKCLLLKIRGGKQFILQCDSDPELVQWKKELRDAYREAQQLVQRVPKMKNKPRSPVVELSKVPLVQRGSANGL

[14] = biological target: Beta-2 adrenergic receptor (Homo sapiens) (UniProt P07550); test: agonist-induced loss of surface beta2AR – cell-based, FAP fluorogen, flow cytometry, validation set, pilot screen (AID 504459;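 active means percent response above 42, roughly 3 SD of non-fluorescent test compounds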;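 further: agonist-driven loss of surface beta2AR via internalization measured by FAP dye flow cytometry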); settings: Am2.2-beta2AR cells, at 10 µM, stronger effect = higher value
Chain of Beta-2 adrenergic receptor (Homo sapiens) (P07550 whole entry, looked up): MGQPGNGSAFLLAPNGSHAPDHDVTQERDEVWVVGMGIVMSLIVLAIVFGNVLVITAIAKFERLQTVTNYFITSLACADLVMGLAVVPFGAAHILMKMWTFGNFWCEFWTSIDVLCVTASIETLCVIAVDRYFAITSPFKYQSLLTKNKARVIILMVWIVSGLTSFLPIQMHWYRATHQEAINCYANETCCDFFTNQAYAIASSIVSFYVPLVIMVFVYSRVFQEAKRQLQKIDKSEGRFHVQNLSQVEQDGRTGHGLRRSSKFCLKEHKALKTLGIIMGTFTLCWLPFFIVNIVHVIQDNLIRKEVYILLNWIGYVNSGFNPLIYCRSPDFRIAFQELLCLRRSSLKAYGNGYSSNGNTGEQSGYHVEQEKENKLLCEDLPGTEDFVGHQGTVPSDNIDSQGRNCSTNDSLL

[15] = biological target: AP-2 complex subunit beta (Homo sapiens) (UniProt P63010); test: beta-arrestin/AP2 interaction blockers – biochemical, validation set, GST-AP2 beads, flow cytometry, pilot screen (AID 504541;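 active means inhibition above 54%, about 3 SD of non-fluorescent compounds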;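 further: AP2 carries R879A mutation and is captured from E. coli lysate; bead-bound FITC arrestin peptide fluorescence measuring arrestin peptide binding to AP2; 0% = DMSO wells and 100% = excess unlabeled arrestin peptide control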); settings: FITC arrestin peptide, at 10 µM, stronger effect = higher value, AP2 beta2 appendage fragment, R879A mutant
Chain of AP-2 complex subunit beta (Homo sapiens) (P63010 whole entry, looked up, the tested form may be a part, one chain of several): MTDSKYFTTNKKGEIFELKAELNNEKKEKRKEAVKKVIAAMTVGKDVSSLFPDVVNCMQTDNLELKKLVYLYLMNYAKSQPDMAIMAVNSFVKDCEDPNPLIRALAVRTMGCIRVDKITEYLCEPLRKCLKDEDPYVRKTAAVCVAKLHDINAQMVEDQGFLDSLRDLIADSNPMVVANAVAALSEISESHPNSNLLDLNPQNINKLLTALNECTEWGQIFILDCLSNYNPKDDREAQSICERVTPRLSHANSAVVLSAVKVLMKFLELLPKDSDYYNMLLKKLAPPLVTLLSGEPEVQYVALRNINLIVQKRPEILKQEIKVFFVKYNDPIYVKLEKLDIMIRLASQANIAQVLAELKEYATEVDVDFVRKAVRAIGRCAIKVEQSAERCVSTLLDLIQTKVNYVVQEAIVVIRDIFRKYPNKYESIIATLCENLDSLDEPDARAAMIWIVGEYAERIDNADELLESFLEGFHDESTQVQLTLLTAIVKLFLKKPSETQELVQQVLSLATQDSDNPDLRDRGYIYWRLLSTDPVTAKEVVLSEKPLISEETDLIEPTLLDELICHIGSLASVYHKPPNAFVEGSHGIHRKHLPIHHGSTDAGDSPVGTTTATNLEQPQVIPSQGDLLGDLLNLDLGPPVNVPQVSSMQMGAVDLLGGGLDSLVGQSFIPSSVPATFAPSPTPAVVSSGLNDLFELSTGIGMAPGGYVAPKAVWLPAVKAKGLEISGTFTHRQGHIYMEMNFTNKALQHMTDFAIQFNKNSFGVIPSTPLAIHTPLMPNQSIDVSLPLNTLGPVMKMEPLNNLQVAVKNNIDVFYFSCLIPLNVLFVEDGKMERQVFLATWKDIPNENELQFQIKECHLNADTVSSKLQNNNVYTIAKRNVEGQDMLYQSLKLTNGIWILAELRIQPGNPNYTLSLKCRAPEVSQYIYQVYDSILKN

[16] = cytosolic pH regulators acting via V-ATPase – S. cerevisiae, pHLuorin, HTS validation (AID 504600; in the data active means response above about 15%;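 further: plate controls were DMSO for no effect and reference compound for full effect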); settings: V-ATPase proton transport, at 10 µM, stronger effect = higher value
[17] = test system: anti-desmoglein-3 scFv antibody binding to human DSG3; test: blockers of pathogenic pemphigus antibody–desmoglein-3 binding – biochemical, validation compound set, bead-based, flow cytometry, pilot screen (AID 588368;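 active means binding below the plate cutoff, the plate median minus 3 SD, with a reading above zero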;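 further: signal is the median channel fluorescence of bead-bound GFP antibody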); settings: Protein G beads, DSG3-Fc, scFv-GFP binding, at 10 µM, stronger effect = lower value
[18] = Nile Red efflux blockade in pump-expressing yeast – validation compound set, multiplex, phenotypic, pilot screen (AID 588506;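 active means efflux inhibition above 0.42, the validation set average plus 4 SD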;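 further: Nile Red retained in cells so higher fluorescence means more efflux inhibition; 0 = negative control wells and 1 = enniatin B 25 µM full block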); settings: S. cerevisiae pump-expressing triplex, Nile Red efflux flow cytometry; at 10 µM; stronger effect = higher value; the pumps come from Candida albicans
[19] = biological target: ATP-binding cassette sub-family B member 6 (Homo sapiens) (UniProt Q9NP58); test: blockers of ABCB6-driven porphyrin uptake – K562-ABCB6 cells, flow cytometry, validation set, pilot screen (AID 588550;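 active means inhibition above the screen-wide mean plus 3 SD, about 51%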;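 further: 0% = DMSO wells and 100% = benzethonium chloride 70 µM positive control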); settings: K562-ABCB6 porphyrin accumulation, 1 h, at 10 µM, stronger effect = higher value
Chain of ATP-binding cassette sub-family B member 6 (Homo sapiens) (Q9NP58 whole entry, looked up): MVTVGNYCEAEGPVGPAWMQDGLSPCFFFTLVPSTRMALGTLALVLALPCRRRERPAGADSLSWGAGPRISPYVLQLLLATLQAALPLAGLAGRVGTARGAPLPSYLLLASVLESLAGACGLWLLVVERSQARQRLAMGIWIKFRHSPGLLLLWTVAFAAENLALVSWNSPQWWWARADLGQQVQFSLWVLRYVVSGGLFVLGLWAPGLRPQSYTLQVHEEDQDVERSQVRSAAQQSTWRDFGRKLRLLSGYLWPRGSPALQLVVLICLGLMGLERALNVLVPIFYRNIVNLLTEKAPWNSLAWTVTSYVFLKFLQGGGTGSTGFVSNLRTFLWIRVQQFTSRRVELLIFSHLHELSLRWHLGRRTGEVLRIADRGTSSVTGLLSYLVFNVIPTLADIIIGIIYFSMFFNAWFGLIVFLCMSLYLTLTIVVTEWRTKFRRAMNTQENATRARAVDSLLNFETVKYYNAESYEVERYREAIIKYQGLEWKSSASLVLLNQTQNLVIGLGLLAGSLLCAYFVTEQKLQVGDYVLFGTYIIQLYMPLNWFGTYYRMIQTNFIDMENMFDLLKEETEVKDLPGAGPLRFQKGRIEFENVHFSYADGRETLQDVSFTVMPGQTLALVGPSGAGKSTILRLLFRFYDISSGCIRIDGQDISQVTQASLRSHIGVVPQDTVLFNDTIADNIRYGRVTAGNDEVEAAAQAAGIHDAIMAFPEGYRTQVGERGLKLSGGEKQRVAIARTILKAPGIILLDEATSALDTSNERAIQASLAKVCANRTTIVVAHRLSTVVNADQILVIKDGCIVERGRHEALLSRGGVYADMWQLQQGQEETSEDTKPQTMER

[20] = AML differentiation inducers, ER-HoxA9 marrow cells – cell-based, GFP/MAC1 double positive, flow cytometry, validation set, primary screen (AID 588685;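 active means differentiation response of at least 50%, scaled between solvent and reference control, from cells with both markers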;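 further: compound exposure lasts four days before antibody staining and flow analysis; 0% = DMSO wells and 100% = 5 µM fulvestrant positive control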); settings: stronger effect = higher value, normalized: vehicle 0, fulvestrant 100
[21] = measured here: daughter cell gate
[22] = measured here: mother cell gate
[23] = measured here: daughter cell gate response
[24] = measured here: mother cell gate response

CC(=O)[C@H]1CC[C@H]2[C@@H]3CCC4=CC(=O)CC[C@]4(C)[C@H]3[C@H](O)C[C@]12C
99.1%: GFP response, % of DMSO [9, 22]
active: GFP response vs DMSO [2] 147%
102%: GFP response relative to DMSO [7, 23] | GFP response, % of DMSO [9, 21]
57.7%: double positive events [10]
99.3%: GFP response vs DMSO [6, 21]
inactive: percent of DMSO control GFP [1] 93% | percent response of DMSO control [3] 99.2% | GFP response vs DMSO [4] 85.3% | GFP response, % of DMSO [5] 93.3% | GFP response vs DMSO [6] 99.1% | GFP response relative to DMSO [7] 100% | GFP response vs DMSO [8] 97.5% | GFP response, % of DMSO [9] 101% | vesicle binding response [10] 64.9% | inhibition [11] -20.7% | superoxide response (% of plate) [12] 109% | aptamer binding inhibition [13] 3% | response [14] 0.15% | inhibition [15] 16.3% | response [16] -2.3% | binding (% of control) [17] 97.4% | efflux inhibition (fraction of control) [18] 0.12 | inhibition [19] 2% | differentiation response [20] 4.09%
99.7%: GFP response vs DMSO [6, 22]
98.5%: GFP response relative to DMSO [7, 24]

CNCCC(Oc1ccc(C(F)(F)F)cc1)c1ccccc1 (stereo not given)
94.8%: GFP response, % of DMSO [9, 21]
58%: double positive events [10]
101%: GFP response relative to DMSO [7, 24]
99.1%: GFP response vs DMSO [6, 22]
97%: GFP response vs DMSO [6, 21]
93.4%: GFP response, % of DMSO [9, 22]
active: GFP response vs DMSO [2] 141%
95.6%: GFP response relative to DMSO [7, 23]
inactive: percent of DMSO control GFP [1] 89.8% | percent response of DMSO control [3] 107% | GFP response vs DMSO [4] 83.1% | GFP response, % of DMSO [5] 90.3% | GFP response vs DMSO [6] 98.4% | GFP response relative to DMSO [7] 97.4% | GFP response vs DMSO [8] 102% | GFP response, % of DMSO [9] 93.9% | vesicle binding response [10] 142% | inhibition [11] 6.46% | superoxide response (% of plate) [12] 85.8% | aptamer binding inhibition [13] 0% | response [14] 16.8% | inhibition [15] 13.5% | response [16] 1.16% | binding (% of control) [17] 94.1% | inhibition [19] 6% | differentiation response [20] -1.64%

C[C@]12C[C@H](O)[C@H]3[C@@H](CCC4=CC(=O)CC[C@@]43C)[C@@H]1CC[C@@H]2C(=O)CO
70.2%: double positive events [10]
98.9%: GFP response vs DMSO [6, 21]
94.4%: GFP response relative to DMSO [7, 23]
98.7%: GFP response vs DMSO [6, 22]
105%: GFP response, % of DMSO [9, 21]
106%: GFP response, % of DMSO [9, 22]
inactive: percent of DMSO control GFP [1] 96.3% | GFP response vs DMSO [2] 110% | percent response of DMSO control [3] 112% | GFP response vs DMSO [4] 78.1% | GFP response, % of DMSO [5] 101% | GFP response vs DMSO [6] 98.2% | GFP response relative to DMSO [7] 94.1% | GFP response vs DMSO [8] 98.3% | GFP response, % of DMSO [9] 105% | vesicle binding response [10] 222% | inhibition [11] 31.7% | superoxide response (% of plate) [12] 103% | aptamer binding inhibition [13] 4% | response [14] 4.9% | inhibition [15] -0.36% | response [16] 6.31% | binding (% of control) [17] 104% | efflux inhibition (fraction of control) [18] -0.56 | inhibition [19] 12% | differentiation response [20] 4.91%
94%: GFP response relative to DMSO [7, 24]
